# Data reported in PubChem BioAssay AID1048 (The Scripps Research Institute Molecular Screening Center, 2008).
# Among all 99,000 compounds or so, about 390 (0.39%) were called active. Only a selection was taken, and actives are over-represented in it overall. Values without a mark were called inactive. Rule as the data show it: active = TR-FRET ratio above about 2000; inactive = the rest.
# Assay: TR-FRET detection interference compounds, artefact control for PPARgamma SRC-3 recruitment agonists, biochemical, TR-FRET ratio (AID 1048)
# Conditions: TR-FRET artefact counter-screen, PPARgamma/SRC-3 format; at 8 µM; stronger effect = higher value
row,Structure (SMILES),TR-FRET ratio
1,COc1ccc(CN2CCCC(CNC(=O)c3ccc(F)cc3)C2)cc1OC (stereo not drawn),1700
2,CCOC(=O)C1(CCOc2ccccc2)CCN(C(=O)c2cncs2)CC1,1510
3,CN(CC(=O)N1CCN(c2ccccc2)CC1)S(=O)(=O)c1cccs1,1700
4,Cc1nc(N2CCN(c3ccccn3)CC2)c2c(C)c(C(=O)Nc3ccc(F)cc3)sc2n1,1960
5,O=C(Nc1cccc(Cl)c1)c1cc([N+](=O)[O-])ccc1N1CCN(CCO)CC1,1540
6,CCCCN(C(=O)c1ccc(OC(F)(F)F)cc1)c1c(N)n(CCC)c(=O)[nH]c1=O,1550
7,Cc1ccc(C(=O)NC(=S)NCCN2CCOCC2)cc1,1640
8,CCN(C(=O)COC(=O)/C=C/c1nc2ccccc2s1)C1CCS(=O)(=O)C1 (stereo not drawn),1560
9,N/C(Cc1ccc([N+](=O)[O-])cc1)=N\OC(=O)C1CCCCC1,1640
10,Cc1nc(N2CCOCC2)c2c(C)c(C(=O)Nc3ccc(C(F)(F)F)cc3)sc2n1,1750
11,O=C(c1ccccc1Cl)N(Cc1ccccc1F)N1C(=O)CCCC1=O,1570
12,Cc1cccc(OCc2ccc(C(=O)Nc3ccc(F)cc3)cc2)c1,1440
13,O=C(CSc1ccc(-c2cccs2)nn1)Nc1ccccc1F,1640
14,C=CCn1c(CNC(=O)c2ccco2)nnc1SCC(=O)c1ccc(OC)cc1,1770
15,O=C(O)CCN(Cc1ccccc1)S(=O)(=O)c1c(Cl)cccc1Cl,1570
16,Cc1csc(CN(C)C(=O)CC2C(=O)NCCN2CC(C)(C)C)n1 (stereo not drawn),1590
17,CCOC(=O)c1c(C)n(C)c2ccc(OC)c(NS(=O)(=O)CC)c12,1490
18,COc1ccc(C(=O)NNc2cc(C)nc(NNC(=O)c3ccc(OC)cc3)n2)cc1,1420
19,COc1cc(/C=C/C(=O)O)cc(S(=O)(=O)Nc2ccccc2SC)c1OC,1430
20,CN1CCC(=NNC(=O)CN(c2cccc(Cl)c2)S(C)(=O)=O)CC1,1650
21,Cc1[nH]nc(SCC(=O)NCC(C)C)c1[N+](=O)[O-],1720
22,CCOC(=O)C1CCCN(C(=O)/C=C/c2ccc(OC)cc2)C1 (stereo not drawn),1570
23,Cc1cc(C2=NNC(=Nc3ccc(S(=O)(=O)N4CCOCC4)cc3)SC2)c(C)n1CC1CCCO1 (stereo not drawn),1650
24,COc1ccc(C(=O)Nc2ccc(NC(=O)C(C)C)nc2)cc1,1500

row,Structure (SMILES),TR-FRET ratio
1,CCC(C(=O)OCC(=O)Nc1ccc(C(=O)Nc2ccc(OC)cc2)cc1)c1ccccc1 (stereo not drawn),1460
2,CCSc1nc(C)c(CCOc2cccc(C)c2)c(=O)[nH]1,1860
3,COc1ccc(/C=N/NC(=O)c2ccccc2)cc1OS(=O)(=O)c1ccccc1,1630
4,O=C1CCCC(O)=C1N=Nc1ccc2ncsc2c1,1660
5,NC(=O)C[C@@H]1NC(=O)CNC(=O)c2cc([N+](=O)[O-])cc(I)c2NCCC(C(N)=O)NC1=O (stereo partly drawn),1320
6,Cn1cnnc1Sc1ccc(CN2CCN(C3CCCC3)C(CCO)C2)o1 (stereo not drawn),1420
7,Cc1nc(N2CCC(C)CC2)c2c(C)c(C(=O)Nc3cc(F)ccc3C)sc2n1,2360 (active)
8,OCC1(CCc2ccccc2)CCN(Cc2ccc3nsnc3c2)CC1,2140 (active)
9,CCn1nc(C)cc1C(=O)N1CCCC(C(=O)c2cccc(OC)c2)C1 (stereo not drawn),1380
10,CCc1cccc(CC)c1NC(=O)COc1ccccc1C(=O)c1cc(C#N)c(=O)n(C2CCCCC2)c1,1810
11,COc1cccc(OC)c1C(=O)NC(=S)Nc1ccc(N2CCOCC2)c(Cl)c1,1350
12,CC(C)(C)NC(=O)c1ccc(Cn2cc(C(F)(F)F)ccc2=O)cc1,1730
13,CCOC(=O)N/N=C/c1cccnc1,1540
14,COc1ccc(S(=O)(=O)Nc2cccnc2)c(Cl)c1Cl,1690
15,O=C(Nc1ccc([N+](=O)[O-])cc1)C1CC12CCC2 (stereo not drawn),1620
16,Cc1ccc2[nH]c(C)c(CCNC(=O)NC3CCCCC3)c2c1,1590
17,CC(C)(C)c1ccc(NC(=O)COC(=O)CCc2nc3ccccc3c(=O)[nH]2)cc1,1560
18,C=CCn1nc(-c2ccccc2)c2c(C)onc2c1=O,1650
19,O=C(Nc1c2c(nc3ccccc13)CCCC2)c1ccccc1Br,1760
20,CN(c1ccccc1)c1nc(N)c([N+](=O)[O-])c(NCc2ccco2)n1,1700
21,O=C(Nc1ccccc1C(=O)N1CCOCC1)c1ccc(Cl)cc1,1680
22,Cc1ccnc(NC(=O)CCC(=O)N(CC(=O)NCCc2ccccc2)Cc2cccs2)c1,1720
23,CC(=O)c1cccc(CN2CCC(CO)(Cc3ccccc3)CC2)c1,1520
24,CCN1CCN(C(=O)CCN2C(=O)c3ccccc3C2=O)CC1,1540

row,Structure (SMILES),TR-FRET ratio
1,CCc1ccc(NC(=O)CC2C(=O)NCCN2C(=S)Nc2ccccc2)cc1 (stereo not drawn),1500
2,Cc1c(C(N)=O)sc2ncn(CCOc3ccccc3)c(=O)c12,1550
3,O=C(NCCCN1CCOCC1)c1ccc(N2CCCC2)c([N+](=O)[O-])c1,1590
4,COc1ccc(C2(CNC(=O)Cc3ccc(OC)c(OC)c3)CCCC2)cc1,1430
5,COc1cc(C(=O)Nc2cc(C(F)(F)F)ccc2N2CCOCC2)ccc1O,1560
6,Cc1ccc(C(=O)NCC(=O)O)s1,1560
7,CCN(CC)c1ccc(C(=O)N/N=C(\C)c2cccc(OC)c2)cc1,1500
8,COc1ccc(C(=O)NNC(=S)NC(=O)c2ccccc2[N+](=O)[O-])cc1,1550
9,O=C(CCN1CCCCC1)N=Nc1c(O)[nH]c2ccccc12,1900
10,COc1cccc(CNC(=O)CCN2C(=S)NC(C)(C)CC2C)c1 (stereo not drawn),1480
11,CCOc1ccc(N2C(=O)CN(c3cccc4ccccc34)C2=S)cc1,1810
12,Cc1ccccc1-c1n[nH]c(=S)n1/N=C/c1ccc(-c2ccccc2Br)o1,2150 (active)
13,O=C(COC(=O)c1c2c(nc3ccccc13)/C(=C\c1cccs1)CCC2)Nc1ccccc1Cl,1790
14,O=C(COC(=O)c1c2c(nc3ccccc13)CCCC2)c1ccc(Br)s1,4220 (active)
15,Cc1cccc(C)c1NC(=O)C1(C)c2cccc[n+]2CC(=O)N1Cc1cccs1 (stereo not drawn),1340
16,CCC(=O)Nc1cc(C(F)(F)F)ccc1N1CCCC1,1710
17,Cc1ccc(OCC(=O)NNC(=S)NCc2ccccc2)cc1,1530
18,COc1ccc(NS(=O)(=O)c2cc(NC(=O)C3CCCCC3)ccc2N2CCOCC2)cc1,1510
19,CCN(CCCNC(=O)CSc1cc(=O)n(C)c2cc(Cl)ccc12)Cc1ccccc1,2580 (active)
20,O=C(Cc1ccccc1)NNC(=O)C1CCN(c2ncccn2)CC1,1500
21,CN(C)c1nc(-c2cccnc2)nc(-c2ccc(Cl)cc2)c1C#N,1720
22,CC(C)(C)NC(=O)CN1CCC(NC(=O)C23CC4CC(CC(C4)C2)C3)CC1,1580
23,S=c1[nH]nc(COc2ccccc2)n1-c1ccccc1,1490
24,CCN(CC)CC(=O)Nc1sc2c(c1C(=O)c1ccccc1C)CCC2,1510

row,Structure (SMILES),TR-FRET ratio
1,C/C(CC(=O)N1CCN(C=O)CC1)=N\NC(=O)c1ccc(Br)cc1,1640
2,O=C(CCCn1c(=O)c2sccc2n(CC(=O)NCC2CCCO2)c1=O)NCc1ccco1 (stereo not drawn),1480
3,COC(=O)c1ccc(/C=N/OCC(=O)Nc2cc(F)ccc2F)cc1,1390
4,CC(=O)Nc1ccc(NC(=O)C(C)n2c3ccccc3c3nc(=O)cc(C)n32)cc1 (stereo not drawn),1620
5,O=C(COC(=O)c1ccccc1F)Nc1cc(S(=O)(=O)N2CCOCC2)ccc1N1CCCC1,1600
6,CC(Sc1cccc[n+]1[O-])C(=O)Nc1cccc(S(=O)(=O)N2CCOCC2)c1 (stereo not drawn),1620
7,Fc1ccc(COc2cccc(-c3n[nH]c(=S)o3)c2)cc1,2970 (active)
8,CCN(C(=O)COC(=O)c1cc(NS(=O)(=O)c2ccc(Cl)c([N+](=O)[O-])c2)ccc1O)C1CCCCC1,1460
9,O=S(=O)(NC1CC1)c1ccc2c3c(cccc13)CC2,1560
10,OCCC1CN(Cc2cnc(-c3ccccc3)s2)CCN1CCc1ccccc1 (stereo not drawn),1800
11,Cc1ccc(S(=O)(=O)N2CCOCC2)cc1NC(=O)CSc1nnc(N)s1,1740
12,C/C(N)=C(/C#N)C(=O)COC(=O)CNS(=O)(=O)c1ccc(C)cc1,1640
13,COCc1c(C(=O)OCc2c(C)noc2C)oc2ccccc12,1630
14,COc1ccc(N2CCN(C(=O)CNS(=O)(=O)c3ccc(C)c(C)c3)CC2)cc1,1450
15,CCC(C)N(C(=O)COC(=O)C1C(C(=O)OC)=C(C)NC(C)=C1C(=O)OC)C1CCS(=O)(=O)C1 (stereo not drawn),1620
16,O=C(CCc1ccccc1)Nc1ccc(NC(=O)C2CCCCC2)nc1,1430
17,CC(=O)Nc1ccccc1OC(C)C(=O)N1CCC(C)CC1 (stereo not drawn),1390
18,Cc1cccc(-c2ncc(CN3CCC(CO)(CCCc4ccccc4)CC3)cn2)c1,1420
19,CC(=O)c1ccc(S(=O)(=O)Nc2ccc(C(=O)NCC(c3ccccc3)N(C)C)cc2)cc1 (stereo not drawn),1580
20,O=C(N1CCCCC1)N1CCN(C(=O)N2CCCCC2)CC1,1530
21,S=c1[nH]nc(-c2ccccc2)n1/N=C/c1c[nH]c2ccccc12,1470
